Measured values from PubChem BioAssay (EPA / NIEHS).
Activity calls are given as the source filed them. The calls were made as follows: active = hit-call score of the fitted dose curve at least 0.9, where 1 is the maximum; inactive = score below 0.9.

These molecules were tested on Thyroid Hormone Responsive (THRSP), THRSP (gene 7069) (assay: LTEA_HepaRG_THRSP: Life Technologies and Expression Analysis (LTEA) Assay for Thyroid Hormone Responsive (THRSP) using HepaRG (AID 2283536)). Details: mRNA level, 48 h; actives raise or lower the signal.
Description: LTEA_HepaRG is a cell based, multiplexed-readout assay that uses HepaRG, a human liver cell line, with measurements taken at 48 hours after chemical dosing on a 96-well plate.LTEA_HepaRG_THRSP is one of 102 assay component(s) measured in the LTEA HepaRG cell culture assay. It is a marker of NR mediated metabolism.Data from the assay component LTEA_HepaRG_THRSP was analyzed into 1 endpoint. This assay endpoint, LTEA_HepaRG_THRSP, was analyzed with bidirectional fitting relative to DMSO as the negative control and baseline of activity. Using a type of inducible reporter, measures of mRNA induction for gain or loss-of-signal activity can be used to understand regulation of transcription factor activity. To generalize the intended target to other relatable targets, this assay endpoint is annotated to the growth factor intended target family, where the subfamily is NR mediated metabolism.
A total of 1060 chemcials from the ToxCast library were tested in eight-point concentration-response experiments. Cell culture and cytotoxicity assays were conducted at Thermo Fisher Scientific's Custom Services facility (Madison, WI). A single lot of human HepaRG cells (Thermo Fisher Scientific, Frederick, MD) was used for the cell culture experiments. 96-well format collagen type I coated plates of human HepaRG cells were prepared using established methods. Briefly, cryopreserved HepaRG cells were thawed, plated at a density of approximately 100,000 cells/well in HepaRG Thaw, Plate, and General Purpose media (HPRG770, Thermo Fisher Scientific), and incubated for 48 hours. 0.5% DMSO was selected as vehicle control to balance the requisite need of DMSO in HepaRG cultures to maintain differentiation (for example, baseline metabolism, proportions of hepatocytes vs. cholangiocytes), while enabling further hepatic receptor pathway activation (for example, PXR and CAR) in response to chemical exposure. 48 hours after plating, the culture medium was replaced with HepaRG Serum-Free Incudtion Media. Cells were exposed to each test chemical in duplicate and maintained in CO2 incubators for another 48 hours. Chemical plates were thawed to room temperature and 200x concentrations of treatment groups were prepared. 8-point conentration-reponse curves were made with the highest exposure at 100 uM, followed by half-log dilutions, all in 0.5% DMSO. Each test plate contained variouse controls, induction positive controls (1mM phenobarbital), cytotoxicity positive controls ([…] aflatoxin B1), vehicle controls (0.5% DMSO), and total lysis controls (0.5% DMSO). Cell morphology images were taken using an Essen IncuCyte FLR automated microscope, with six 96-well plates imaged in about 24 minutes. Images were captured and exported and JPEG files. Spent culture media was transfered to black-well plates for the LDH assay, and remaining media was sorted at -80 C for later use. Cells were treated with RLT buffer and frozen until shipped for gene expression analysis. Total RNA was isolated from the cell suspension in 75 uL of Buffer RLT (Qiagen, Germantown, MD 20874) by Quintiles/Expression Analysis (Durham, NC) using a custom isolation procedure. Total RNA from each plate well was transferred to a preamplification plate. Fluidigm's 96.96 Dynamic ArrayTM (Fluidigm, Amsterdam, the Netherlands) technology was used for gene expression analyses by quantitative reverse transcription polymerase chain reaction (qRT-PCR, performed by Quintiles/Expression Analysis, Durham, NC)89. Standard TaqManTM Assays (Applied Biosystems/ThermoFisher Scientific, Foster City, CA) were used to assess the expression of 93 genes selected based on their selectivity and sensitivity to important hepatic receptors known to be modulated by environmental chemicals; importance in human hepatocyte functionality; and hepatotoxicity. […]

Q: `c1ccc2c(c1)-c1cccc3c1c-2cc1ccccc13` was tested. Which AC50 did it give?
A: The AC50 was 27.7 µM (active).

Q: `C=CN1CCCC1=O` was tested. Which outcome did it give?
A: Its outcome is “inactive”.

Q: `CCCCN1C(=O)[C@@H]([C@H](O)C2CCCCC2)NC(=O)C12CCN(Cc1ccc(Oc3ccc(C(=O)O)cc3)cc1)CC2` was tested. Which AC50 did it give?
A: The AC50 was 1.27 µM (active).

Q: For `c1ccc(C(O[C@@H]2CCCN(CCc3ccc4c(c3)OCO4)C2)c2ccccc2)cc1`, which outcome is on record?
A: The outcome was “inactive”.

Q: `Cn1c(=O)c2[nH]cnc2n(C)c1=O` was tested. Which outcome did it give?
A: Its outcome is “inactive”.

Q: For `Cc1nc(-c2ccccn2)ncc1C(=O)Nn1cc(C)c2cc(F)ccc21`, which outcome is on record?
A: The outcome was “inactive”.

Q: For `CCCC(CCC)C(=O)O`, which outcome is on record?
A: The outcome was “inactive”.

Q: How did the outcome turn out when `NC(=O)N(O)[C@@H]1COc2cc(OCc3ccccc3)ccc21` was run?
A: The outcome was “inactive”.

Q: With `OCCOCCOCCO` as the molecule, how does the outcome read?
A: The outcome was “inactive”.

Q: How did the outcome turn out when `OCCNCCO` was run?
A: Its outcome is “inactive”.

Q: For `COS(C)(=O)=O`, which outcome is on record?
A: The outcome was “inactive”.

Q: For `O=S(=O)(O)c1ccc(N=Nc2c(O)ccc3cc(S(=O)(=O)O)ccc23)cc1`, which outcome is on record?
A: Its outcome is “inactive”.

Q: How did the outcome turn out when `c1ccc2ncccc2c1` was run?
A: Its outcome is “inactive”.

Q: With `O=C(NO)C1(NS(=O)(=O)c2ccc(Oc3ccc(F)cc3)cc2)CCOCC1` as the molecule, how does the AC50 read?
A: Its AC50 is 78.1 µM (active).

Q: `CCCCCCCCCCCCCCCCOS(=O)(=O)O` was tested. Which AC50 did it give?
A: Its AC50 is 41.1 µM (active).

Q: `CCCCCCOC(=O)CC(CC(=O)OCCCCCC)(OC(=O)CCC)C(=O)OCCCCCC` was tested. Which outcome did it give?
A: The outcome was “inactive”.

Q: How did the outcome turn out when `CCCCCCCC/C=C\CCCCCCCC(=O)OC[C@@H](O)[C@H]1OC[C@H](O)[C@H]1O` was run?
A: Its outcome is “inactive”.

Q: With `NC(=O)NN=Cc1ccc([N+](=O)[O-])o1` as the molecule, how does the outcome read?
A: The outcome was “inactive”.

Q: For `CC(C)CCCCCCOC(=O)C1CCCCC1C(=O)OCCCCCCC(C)C` (stereo not given), which outcome is on record?
A: The outcome was “inactive”.

Q: With `C[C@@H](Oc1ccc(CNC(=O)c2cccnc2Oc2ccc3c(c2)OCO3)c(F)c1)C(=O)O` as the molecule, how does the outcome read?
A: The outcome was “inactive”.

Q: For `CC1(C)C(=O)N(Cl)C(=O)N1Cl`, which outcome is on record?
A: The outcome was “inactive”.

Q: `O=C1CN(N=Cc2ccc([N+](=O)[O-])o2)C(=O)N1` was tested. Which AC50 did it give?
A: The AC50 was 9.92 µM (active).

Q: How did the AC50 turn out when `O=C(O)c1cccc(C[C@@H]2COc3ccc(OCc4nc5cc(F)ccc5s4)cc3[C@@H]2O)c1` was run?
A: The AC50 was 80.5 µM (active).

Q: `COCc1nnc(-c2ccc[n+]([O-])c2)n1-c1c(Cl)c(Cl)cc2[nH]c(=O)c(=O)[nH]c12` was tested. Which outcome did it give?
A: Its outcome is “inactive”.

Q: How did the outcome turn out when `CCN(CC)C(=S)SSC(=S)N(CC)CC` was run?
A: Its outcome is “inactive”.

Q: Which outcome does the source give for `CCc1ccc(O)c(C(C)(C)C)c1` here?
A: The outcome was “inactive”.

Q: For `Cc1ccc(S(=O)(=O)NC(=O)NN2CCCCCC2)cc1`, which outcome is on record?
A: The outcome was “inactive”.

Q: With `CCc1cccc(CC)c1N` as the molecule, how does the outcome read?
A: Its outcome is “inactive”.

Q: For `Cn1cc[nH]c1=S`, which outcome is on record?
A: The outcome was “inactive”.

Q: For `CC[C@H](C)C(=O)O[C@H]1C[C@H](O)C=C2C=C[C@H](C)[C@H](CC[C@@H](O)C[C@@H](O)CC(=O)O)[C@H]21`, which AC50 is on record?
A: The AC50 was 21.9 µM (active).

Q: Which outcome does the source give for `CCn1nc(C)c2c1C(=O)NCC(c1ccc(O)cc1)=N2` here?
A: The outcome was “inactive”.

Q: For `C[C@]12C=CC(=O)C=C1CC[C@H]1[C@@H]3C[C@@H](O)[C@](O)(C(=O)CO)[C@@]3(C)C[C@H](O)[C@@]12F`, which outcome is on record?
A: The outcome was “inactive”.

Q: For `CCCCCCCCN(C)C`, which outcome is on record?
A: Its outcome is “inactive”.

Q: `CC(C)c1nnc2ccc(-c3ocnc3-c3cc(F)ccc3F)cn12` was tested. Which AC50 did it give?
A: The AC50 was 9.92 µM (active).

Q: With `c1ccc2cc3ccccc3cc2c1` as the molecule, how does the outcome read?
A: Its outcome is “inactive”.

Q: With `O=S1(=O)CCCO1` as the molecule, how does the outcome read?
A: The outcome was “inactive”.

Q: For `CCCCCCCCCCCCCCO`, which outcome is on record?
A: The outcome was “inactive”.

Q: Which outcome does the source give for `Nc1ccn([C@@H]2O[C@H](CO)[C@@H](O)[C@@H]2O)c(=O)n1` here?
A: The outcome was “inactive”.

Q: With `CCCCOC(=O)c1ccccc1` as the molecule, how does the outcome read?
A: Its outcome is “inactive”.

Q: With `COc1cc2c(c(OC)c1OC)-c1ccc(OC)c(=O)cc1[C@@H](NC(C)=O)CC2` as the molecule, how does the AC50 read?
A: The AC50 was 0.073 µM (active).
